Molecules are shown by their SMILES. “And” between values parts separate entries of the source, which are not always exact repeats. Equal entries are not always repeated. Structures can show the parent of a compound that is named as a salt.

For the assay, the system named is Neuro-2a. The assay can be described thus: neurite formation score, plate-normalized to DMSO control mean 5.04 (score (0-8 scale)); higher = more or longer neurites. Particulars: 0.1 µM. The method, then: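 Neuro-2a mouse neuroblastoma cells in PLL-coated 96-well plates were pre-treated for 1 h in DMEM(+) with each kinase inhibitor at 0.1 µM, then switched to serum-free DMEM(-) with inhibitor to induce neurite outgrowth and fixed about 2-3 h later. Three blinded observers scored neurite formation from 0 (no neurites) to 8 (long neurites on almost all cells).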
`COc1ccc(S(=O)(=O)N(CCO)c2ccccc2CN(C)C/C=C/c2ccc(Cl)cc2)cc1` [KN-93 Phosphate]: the neurite formation score was 4.42.

Regarding `CC(=O)c1c(C)c2cnc(Nc3ccc(N4CCNCC4)cn3)nc2n(C2CCCC2)c1=O`, the neurite formation score was 4.88 and 4.54.

For the compound `NC(=O)c1ncn([C@@H]2O[C@H](CO)[C@@H](O)[C@H]2O)c1N`, the neurite formation score was determined as 5.54.

Take `Nc1ccc(C(=O)Nc2cccc(-c3nc(N4CCOCC4)c4oc5ncccc5c4n3)c2)cn1`: the neurite formation score amounted to 4.42.

`Cc1cc(C)c(/C=C2\C(=O)Nc3ccccc32)[nH]1` came in with a neurite formation score of 5.25.

Take `CNc1nc(Nc2ccc(C(=O)N3CCOCC3)cc2OC)ncc1Cl`: the neurite formation score was found to be 4.58.

In turn, `Cc1c(NC(=O)c2ccc(C(C)(C)C)cc2)cccc1-c1cn(C)c(=O)c(Nc2ccc(C(=O)N3CCOCC3)cc2)n1` came in with a neurite formation score of 5.04.

`N#CCNC(=O)c1ccc(-c2ccnc(Nc3ccc(N4CCOCC4)cc3)n2)cc1` [CYT387 sulfate salt] returned a neurite formation score of 4.92.

`C[C@]1(O)C[C@@H](c2nc(-c3ccc4ccc(-c5ccccc5)nc4c3)c3c(N)nccn32)C1` [Linsitinib] displayed a neurite formation score of 4.54.

`CN(C)CCSSCCNC(=O)C1CCN(C(=O)CSc2ccc(Cl)cc2)CC1` returned a neurite formation score of 4.58.

For `CSc1cccc(Nc2ncc3cc(-c4c(Cl)cccc4Cl)c(=O)n(C)c3n2)c1`, the neurite formation score stood at 3.92.

Compound `O=C1Nc2ccc(I)cc2/C1=C/c1cc(Br)c(O)c(Br)c1` registered a neurite formation score of 4.25.

For `COc1cc2nccc(Oc3ccc(NC(=O)NC4CC4)c(Cl)c3)c2cc1C(N)=O` [Lenvatinib (E7080)], the neurite formation score is 4.38.

`COc1ccc(-c2cc3c(C)nc(N)nc3n([C@H]3CC[C@H](OCCO)CC3)c2=O)cn1`: the neurite formation score stood at 4.92.

`Cc1ccc(-c2csc3ncnc(SCCC(=O)O)c23)cc1` registered a neurite formation score of 4.58.

In turn, `C[C@@H]1CCNC(=O)c2cc3ccc(C(=O)Nc4nc5ccccc5n4CCCN(C)C)cc3n21` displayed a neurite formation score of 4.92.

In turn, `CC1(COc2ccc3c(c2)ncn3-c2ccc3cccc(N4CCC(N)CC4)c3n2)COC1` had a neurite formation score of 4.21.

In the case of `O=C1NCCSc2c1sc1ccc(O)cc21`, the neurite formation score worked out at 4.58.

The compound `O=C(Nc1ccc(CN2CCOCC2)cc1)c1ccc(-c2cccc(Cl)c2)o1` displayed a neurite formation score of 5.54.

`CNC(=O)c1cc(Oc2ccc(NC(=O)Nc3ccc(Cl)c(C(F)(F)F)c3)c(F)c2)ccn1` [Regorafenib] showed a neurite formation score of 4.88.

`COc1cc2nccc(Oc3ccc(NC(=O)C4(C(=O)Nc5ccc(F)cc5)CC4)cc3)c2cc1OC` gave a neurite formation score of 4.38.

For `COc1ccc(Cl)cc1NC(=O)Nc1cc(C)nc2ccccc12`, the neurite formation score came out at 5.04.

In turn, `CC(C)CC(=O)Nc1n[nH]c2c1CN(C(=O)C1CCN(C)CC1)C2(C)C` showed a neurite formation score of 4.54.

`Nc1cccc(-c2cc3c(Oc4cccc(O)c4)ncnc3[nH]2)c1`: the neurite formation score is 3.75.

For `COc1ccc(-c2nc(N3CCOCC3)c3sc(CN(C)c4ncc(C(=O)NO)cn4)cc3n2)cn1`, the neurite formation score came out at 3.58.

Compound `O=C1NC(=O)[C@@H](c2cn3c4c(cccc24)CCC3)[C@@H]1c1c[nH]c2ccccc12` [Tivantinib (ARQ 197)] showed a neurite formation score of 0.876.

`CN(C)c1nc2c(Br)c(Br)c(Br)c(Br)c2[nH]1` came in with a neurite formation score of 5.25.

`CC(C)(C)n1nc(-c2ccc(Cl)cc2)c2c(N)ncnc21`: the neurite formation score was 3.88.

On to `COc1cc(N2CCC(N3CCN(C)CC3)CC2)ccc1Nc1ncc(Cl)c(Nc2ccccc2S(=O)(=O)C(C)C)n1`, for which the neurite formation score came out at 5.54.

`Cc1cc2c(F)c(Oc3ncnn4cc(OC[C@@H](C)OC(=O)[C@H](C)N)c(C)c34)ccc2[nH]1`: the neurite formation score was 4.04.

Consider `CS(=O)(=O)N1CCN(Cc2cc3nc(-c4cccc5[nH]ncc45)nc(N4CCOCC4)c3s2)CC1` [GDC-0941 dimethanesulfonate], for which the neurite formation score is 2.09.

Regarding `Cc1ccc(NC(=O)c2cccc(N(C)C)c2)cc1NC(=O)c1ccc(O)cc1`, the neurite formation score was 4.58.

As for `CNC(=O)c1cc(Oc2ccc3nc(N[C@@H]4CCCC[C@H]4O)sc3c2)ccn1`, the neurite formation score worked out at 4.75.

`COc1ccc(S(=O)(=O)N(C(C)=O)c2ccccc2/C=C/c2cc[n+]([O-])cc2)cc1` returned a neurite formation score of 3.54.

Take `CCOc1ccc(Nc2ccc(/C(=C3C=C/C(=[N+](/CC)Cc4cccc(S(=O)(=O)[O-])c4)C=C/3C)c3ccc(N(CC)Cc4cccc(S(=O)(=O)O)c4)cc3C)cc2)cc1` [Brilliant Blue G]: the neurite formation score amounted to 2.08.

Regarding `O=C(NCCCNc1nc(Nc2cccc(CN3CCOCC3)c2)ncc1C1CC1)C1CCC1`, the neurite formation score worked out at 5.25.

Take `COc1cc(Nc2nc3ccccc3nc2NS(=O)(=O)c2ccc(NC(=O)c3ccc(C)c(OC)c3)cc2)cc(OC)c1`: the neurite formation score is 4.21.

`CNC(=O)c1ccc(C)c(-n2c(C)cc(OCc3ccc(F)cc3F)c(Br)c2=O)c1`: the neurite formation score was found to be 2.21.

`Cn1cnc2c(F)c(Nc3ccc(Br)cc3Cl)c(C(=O)NOCCO)cc21` [AZD6244 (Selumetinib)] came in with a neurite formation score of 5.54.

For the compound `COc1cc2ncnc(Sc3nnc(C)s3)c2cc1OC`, the neurite formation score amounted to 4.25.

Source of the values: the supplement of paper PMC8047044.
